Measured values as given in PubChem BioAssay.
Activity calls are given as the source filed them. Unless noted, how the calls were made is not given here.

Assays:
[1] = compounds binding Alexa647 anti-His antibody – biochemical, small-molecule microarray, 635 nm fluorescence, artefact control for SMM control protein annotation, primary screen (AID 1128); details: higher = more signal;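 further: score merges feature fluorescence with signal-to-noise for each printed compound spot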
[2] = test system: Human papillomavirus type 1a E7 protein (residues 1-88); assay: HPV1a E7 small-molecule binders, primary screen, biochemical, small-molecule microarray, residues 1-88, 635 nm (AID 1129); details: small-molecule microarray binding, fluorescence 635 nm; higher = more signal
[3] = target: Focal adhesion kinase 1 (Homo sapiens) (UniProt Q05397); assay: PTK2 protein binding on printed compound slides – biochemical, small-molecule microarray, 635/667 nm fluorescence, BSA, DTT, primary screen (AID 1130); details: 635 nm fluorescence, higher = more signal;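 further: composite of spot emission at 667 nm and signal to noise over triplicate slides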
[4] = test system: Fibrinogen (Alexa647-labelled); assay: Alexa647-fibrinogen binding to printed small molecules – biochemical, small-molecule microarray, 635/667 nm fluorescence, artefact control for SMM control-protein annotation, profiling panel (AID 1131); details: fibrinogen-A647 binding fluorescence, higher = more signal;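 further: z-score merges 667 nm fluorescence with per-spot signal-to-noise over triplicate slides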
[5] = target: Follistatin (Homo sapiens) (UniProt P19883); assay: FST protein binding to printed compounds – biochemical, small-molecule microarray, 635/667 nm fluorescence, primary screen (AID 1132); details: 635 nm fluorescence, higher = more signal
[6] = target: Fibroblast growth factor 2 (Homo sapiens) (UniProt P09038); assay: basic fibroblast growth factor binding to printed compounds – biochemical, small-molecule microarray, 635/667 nm fluorescence, primary screen (AID 1133); details: FGF2, fluorescence 635/667, higher = more signal
[7] = JC-1 mitochondrial potential readout, lung cancer cells – cell-based, A549, JC-1 fluorescence, basal, 24 h, 100 nL, profiling panel (AID 1138); details: higher = more signal;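 further: A549 lung adenocarcinoma cells under basal conditions with no added stimulus; test concentration not given here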
Lefty1 = Lefty1 protein binding to printed compounds – biochemical, small-molecule microarray, 635/667 nm fluorescence, primary screen (AID 1139); details: fluorescence 635/667, higher = more signal
[8] = test system: wheat germ agglutinin (Triticum aestivum), Alexa647-labelled; assay: Alexa647-WGA lectin binding to printed small molecules – biochemical, small-molecule microarray, 635/667 nm fluorescence, artefact control for SMM control-protein annotation, profiling panel (AID 1140); details: WGA-A647 binding, 635 nm fluorescence, higher = more signal;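 further: score merges 667 nm feature emission with signal to noise over triplicate slides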
[9] = target: Luciferin 4-monooxygenase (Photinus pyralis) (UniProt P08659); assay: inhibition of purified Photinus pyralis luciferase – biochemical, luminescence, purified enzyme, 2006 set, primary screen (AID 1141); details: purified firefly luciferase, SteadyGlo luminescence, 30 min; higher = more signal, called active from +8 up or from −8 down;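 further: cell-free assay with purified firefly luciferase at 100 ng per well in PBS; test concentration not given here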
[10] = test system: Wnt5a (protein binding on small-molecule microarray); assay: small molecules binding Wnt5a protein – biophysical, small-molecule microarray, 635/667 nm fluorescence, primary screen (AID 1142); details: 635 nm fluorescence, higher = more signal;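 further: fluorescence read at 667 nm with signal to noise per printed feature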
[11] = ATP-based viability of Huh7 replicon cells – cell-based, CellTiter-Glo luminescence, basal, 48 h, cytotoxicity control for HCV replication inhibitor project, primary screen (AID 1143); details: higher = more signal, called active from +8 up or from −8 down;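 further: Huh7 hepatoma cells carrying a hepatitis C replication reporter with no stimulus; test concentration not given here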
[12] = Pseudomonas biofilm growth suppression – PAO1 strain, BacTiter-Glo luminescence, LB-PBS, primary screen (AID 1144); details: P. aeruginosa PAO1 biofilm, 12 h, higher = more signal
[13] = basal CRE-LacZ reporter activity in PC12 – cell-based, unstimulated, primary screen (AID 1145); details: no forskolin, luminescence, 4.5 h, higher = more signal, called active from +8 up or from −8 down
[14] = forskolin-driven CRE-LacZ activity in PC12 – cell-based, CRE-LacZ reporter, forskolin-stimulated, primary screen (AID 1146); details: luminescence, 4.5 h, higher = more signal, called active from +8 up or from −8 down;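 further: PC12 cells with 6xCRE LacZ reporter stimulated by forskolin 10 µM; beta-galactosidase reporter signal reflecting CREB driven transcription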
[15] = target: Streptavidin (Streptomyces avidinii) (UniProt P22629); assay: compounds binding control protein streptavidin – biophysical, small-molecule microarray, 635/667 nm fluorescence, artefact control for SMM compound annotation, primary screen (AID 1147); details: higher = more signal;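 further: signal reflects streptavidin binding to arrayed compounds as a control protein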
[16] = probe aInhba binding on compound microarray – biochemical, small-molecule microarray, 635/667 nm fluorescence, primary screen (AID 1148); details: higher = more signal;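 further: score merges 667nm spot fluorescence with signal-to-noise for antibody binding to printed compounds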
Torsin-1A (Homo sapiens) [17] = target: Torsin-1A (Homo sapiens) (UniProt O14656); assay: TOR1A wild-type binding on microarray – cell lysate, small-molecule microarray, lysate, 635/667 nm, primary screen (AID 1149); details: COS7 hTOR1A-WT lysate, 635 nm fluorescence, higher = more signal
Torsin-1A (Homo sapiens) [18] = target: Torsin-1A (Homo sapiens) (UniProt O14656); assay: torsin A mutant lysate binding on microarrays – cell lysate, small-molecule microarray, COS7 lysate, 635/667 nm fluorescence, primary screen (AID 1150); details: COS7 hTOR1A mutant lysate, 635 nm fluorescence, higher = more signal;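 further: score pools 667 nm emission and signal to noise measuring lysate protein binding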
[19] = test system: Sonic hedgehog protein (Shh); assay: Sonic hedgehog microarray binding compounds – biochemical, small-molecule microarray, 635/667 nm fluorescence, primary screen (AID 1151); details: 635 nm fluorescence, higher = more signal;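 further: Shh protein binding to compounds spotted on small-molecule microarray slides; score combines spot fluorescence intensity with signal-to-noise across triplicate slides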

Luciferin 4-monooxygenase (Photinus pyralis), sequence (P08659 whole entry, looked up): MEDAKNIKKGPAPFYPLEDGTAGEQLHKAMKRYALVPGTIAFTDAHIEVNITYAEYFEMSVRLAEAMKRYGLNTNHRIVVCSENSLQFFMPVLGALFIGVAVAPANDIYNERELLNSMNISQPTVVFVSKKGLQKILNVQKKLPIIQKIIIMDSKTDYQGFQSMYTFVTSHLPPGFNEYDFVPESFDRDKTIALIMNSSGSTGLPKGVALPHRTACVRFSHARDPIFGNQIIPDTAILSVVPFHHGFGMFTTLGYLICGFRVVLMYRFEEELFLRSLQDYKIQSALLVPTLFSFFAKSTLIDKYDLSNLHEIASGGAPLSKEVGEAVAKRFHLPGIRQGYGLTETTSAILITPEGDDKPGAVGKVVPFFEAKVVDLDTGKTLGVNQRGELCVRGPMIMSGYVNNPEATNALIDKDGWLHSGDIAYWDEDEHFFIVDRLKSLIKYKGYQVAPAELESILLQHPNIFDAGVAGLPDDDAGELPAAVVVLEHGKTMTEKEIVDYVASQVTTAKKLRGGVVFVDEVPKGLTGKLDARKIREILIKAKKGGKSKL
Fibroblast growth factor 2 (Homo sapiens), sequence (P09038 whole entry, looked up): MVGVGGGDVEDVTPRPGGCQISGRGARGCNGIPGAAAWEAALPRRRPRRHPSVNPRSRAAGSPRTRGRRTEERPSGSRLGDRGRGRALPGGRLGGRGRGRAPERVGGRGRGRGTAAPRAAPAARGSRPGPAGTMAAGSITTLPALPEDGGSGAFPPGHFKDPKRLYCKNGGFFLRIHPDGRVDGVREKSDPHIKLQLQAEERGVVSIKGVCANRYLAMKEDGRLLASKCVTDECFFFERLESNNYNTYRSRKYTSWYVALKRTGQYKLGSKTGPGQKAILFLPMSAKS
Follistatin (Homo sapiens), sequence (P19883 whole entry, looked up): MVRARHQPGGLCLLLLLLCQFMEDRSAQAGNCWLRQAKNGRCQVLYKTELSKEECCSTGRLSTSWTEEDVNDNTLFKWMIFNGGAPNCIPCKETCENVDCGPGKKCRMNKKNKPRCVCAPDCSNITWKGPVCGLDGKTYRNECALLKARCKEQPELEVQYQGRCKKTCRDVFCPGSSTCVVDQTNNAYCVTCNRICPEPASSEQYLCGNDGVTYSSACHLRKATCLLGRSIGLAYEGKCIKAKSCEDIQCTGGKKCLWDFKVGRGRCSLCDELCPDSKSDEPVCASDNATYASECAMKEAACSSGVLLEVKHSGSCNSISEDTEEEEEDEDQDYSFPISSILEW
Streptavidin (Streptomyces avidinii), sequence (P22629 whole entry, looked up): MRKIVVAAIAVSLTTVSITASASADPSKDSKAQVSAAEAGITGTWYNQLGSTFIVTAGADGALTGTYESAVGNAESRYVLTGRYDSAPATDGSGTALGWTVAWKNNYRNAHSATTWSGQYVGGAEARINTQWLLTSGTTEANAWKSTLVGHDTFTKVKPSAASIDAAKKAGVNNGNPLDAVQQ
Focal adhesion kinase 1 (Homo sapiens), sequence (Q05397 whole entry, looked up): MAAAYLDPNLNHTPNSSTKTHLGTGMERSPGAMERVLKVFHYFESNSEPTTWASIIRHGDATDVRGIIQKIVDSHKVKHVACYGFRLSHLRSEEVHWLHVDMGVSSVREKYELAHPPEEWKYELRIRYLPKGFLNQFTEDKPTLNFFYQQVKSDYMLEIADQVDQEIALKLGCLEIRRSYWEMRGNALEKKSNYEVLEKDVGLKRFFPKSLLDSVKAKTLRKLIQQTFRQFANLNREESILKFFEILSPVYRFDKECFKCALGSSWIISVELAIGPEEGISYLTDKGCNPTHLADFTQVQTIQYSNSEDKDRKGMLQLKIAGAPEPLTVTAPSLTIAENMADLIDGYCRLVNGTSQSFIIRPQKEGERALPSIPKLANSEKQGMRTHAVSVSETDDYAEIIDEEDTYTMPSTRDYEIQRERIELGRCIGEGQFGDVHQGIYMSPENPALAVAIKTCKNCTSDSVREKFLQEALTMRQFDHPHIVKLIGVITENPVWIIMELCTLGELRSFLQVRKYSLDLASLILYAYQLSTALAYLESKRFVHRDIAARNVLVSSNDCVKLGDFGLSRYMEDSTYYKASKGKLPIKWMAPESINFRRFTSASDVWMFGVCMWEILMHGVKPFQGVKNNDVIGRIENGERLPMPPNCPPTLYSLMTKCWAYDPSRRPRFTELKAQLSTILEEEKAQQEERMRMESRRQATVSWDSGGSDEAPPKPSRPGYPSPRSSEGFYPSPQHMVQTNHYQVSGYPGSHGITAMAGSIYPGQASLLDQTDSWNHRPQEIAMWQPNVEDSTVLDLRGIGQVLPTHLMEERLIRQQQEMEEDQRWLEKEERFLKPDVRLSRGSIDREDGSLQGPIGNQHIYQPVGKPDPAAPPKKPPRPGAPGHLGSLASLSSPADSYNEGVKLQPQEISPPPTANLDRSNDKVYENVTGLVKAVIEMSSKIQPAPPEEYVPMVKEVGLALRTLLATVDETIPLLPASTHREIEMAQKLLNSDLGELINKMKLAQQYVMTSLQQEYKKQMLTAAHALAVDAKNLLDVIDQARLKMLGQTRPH
Torsin-1A (Homo sapiens), sequence (O14656 whole entry, looked up): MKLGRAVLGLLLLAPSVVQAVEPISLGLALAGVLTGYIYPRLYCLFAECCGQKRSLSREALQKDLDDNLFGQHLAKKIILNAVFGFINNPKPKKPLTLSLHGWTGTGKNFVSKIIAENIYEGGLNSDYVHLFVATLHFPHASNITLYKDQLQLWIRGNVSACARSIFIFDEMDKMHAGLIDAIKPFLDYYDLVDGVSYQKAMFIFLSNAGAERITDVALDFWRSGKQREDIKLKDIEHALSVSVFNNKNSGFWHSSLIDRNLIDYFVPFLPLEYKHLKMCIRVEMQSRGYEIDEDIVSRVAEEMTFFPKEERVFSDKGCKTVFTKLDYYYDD

Structure (SMILES) | composite z-score [1] | composite z-score [2] | composite z-score [3] | composite z-score [4] | composite z-score [5] | composite z-score [6] | z-score [7] | composite z-score (Lefty1) | composite z-score [8] | z-score [9] | composite z-score [10] | z-score [11] | z-score [12] | z-score [13] | z-score [14] | composite z-score [15] | composite z-score [16] | composite z-score (Torsin-1A (Homo sapiens) [17]) | composite z-score (Torsin-1A (Homo sapiens) [18]) | composite z-score [19]
CC=CC(O)C1C=CC2C(=O)N(c3ccccc3)C(=O)C2N1Nc1ccc(C(C)C)cc1 (stereo not given) | 0.585 | 1.2 | 0.777 | 0.831 | 1.12 | 0.133 | -0.723 | 0.0518 | 1.32 | -0.959 (inactive) | 0.288 | 0.0547 (inactive) | -0.302 (inactive) | 0.0501 (inactive) | 0.133 (inactive) | 1.24 | 0.143 | -0.173 | 0.55 | -0.0469
CS(=O)(=O)CCOC(=O)C1=CC(c2ccc(CO)cc2)=CC(C2CC2)N(Cc2cc3c(cc2Br)OCO3)C=C1C(=O)OCCS(C)(=O)=O (stereo not given) | 1.92 | 1.21 | 0.608 | 0.896 | 0.678 | 0.763 | 2.44 | 1.09 | 0.953 | -1.51 (inactive) | 0.377 | -3.38 (inactive) | -0.992 (inactive) | 5.81 (inactive) | -2.41 (inactive) | 1.54 | -0.0645 | 0.0194 | 1.45 | 0.595
O=C/C=C/c1ccc(Cl)cc1 | -0.318 | -1.36 | -0.195 | -0.991 | -0.329 | -0.236 | 2.19 | -0.283 | -0.488 | -0.712 (inactive) | 0.268 | -2.45 (inactive) | -0.421 (inactive) | -0.258 (inactive) | 0.716 (inactive) | -0.359 | -0.179 | -1.01 | -0.786 | -0.823
CO[C@H]1O[C@H](CO)[C@@H](OC(=O)Nc2ccc3c(c2)OCO3)[C@H](OC(=O)Nc2ccccc2)[C@H]1OC(=O)Nc1ccccc1 | 1.77 | 1.28 | 0.927 | 0.995 | 1.32 | 0.924 | -0.925 | 1.29 | 0.928 | -0.546 (inactive) | 0.446 | -5.46 (inactive) | -0.785 (inactive) | 1.16 (inactive) | -2.23 (inactive) | 0.869 | 0.0906 | 0.487 | 1.11 | 1.43
O=C1O[C@H](c2ccccc2)[C@H](c2ccccc2)N2[C@H]1[C@@H](C(=O)NC[C@H](O)c1ccccc1)[C@]1(C(=O)Nc3ccc(C#CCCO)cc31)[C@H]2c1ccc(O)cc1 | -1.3 | -1.08 | -0.598 | -1.07 | -1.26 | -0.702 | -1.17 | -0.929 | -1.09 | 0.145 (inactive) | -0.11 | -4.32 (inactive) | -1.16 (inactive) | -0.329 (inactive) | 0.0393 (inactive) | -1.11 | 0.295 | -0.596 | -1.36 | -0.606
COCCOC(=O)N1C(=O)[C@@]2(c3cc(C#Cc4ccc(OC)cc4)ccc31)[C@H](C(=O)N1CCN(c3ncccn3)CC1)[C@H]1C(=O)O[C@H](c3ccccc3)[C@H](c3ccccc3)N1[C@@H]2c1ccc(O)cc1 | 0.136 | 0.64 | 1.2 | -0.126 | 0.755 | 0.633 | -0.334 | 0.331 | 0.428 | -0.938 (inactive) | -0.0081 | -3.61 (inactive) | -1.03 (inactive) | -0.191 (inactive) | 0.0921 (inactive) | -0.0988 | -0.0762 | 0.561 | -0.007 | 0.736
CC(C)CNC(=O)[C@@]1(c2ccc([N+](=O)[O-])cc2)CC(=O)N(CC23CC4CC(CC(C4)C2)C3)[C@@H]1c1ccc(CO)cc1I | 1.33 | 1.14 | 0.775 | 0.635 | 1.39 | 1.31 | 1.12 | 1.12 | 0.352 | -0.447 (inactive) | 0.777 | -4.95 (inactive) | -0.266 (inactive) | 0.145 (inactive) | 1.07 (inactive) | 0.574 | 0.11 | 0.283 | 0.578 | 2.02
C=CCC(OC(C)=O)[C@@H]1[C@@H](N(Cc2cccc3ccccc23)C(=O)c2cccc3ccccc23)c2cc(OCCCO)ccc2N1C(=O)c1ccc2ccccc2n1 (stereo not given in full) | 0.833 | -0.0829 | 0.791 | 0.868 | 1.05 | 0.494 | -0.449 | 0.457 | -0.243 | 1.01 (inactive) | -0.0721 | -1.66 (inactive) | 0.603 (inactive) | 0.265 (inactive) | 0.446 (inactive) | 0.193 | -0.0791 | -0.309 | -0.297 | 0.832
CC1CC/C=C\[C@H]2OC34C=CCN(Cc5ccccc5)C(=O)[C@H]3N(CCCCCO)C(=O)[C@@H]4C2C(=O)O1 (stereo not given in full) | 0.15 | -0.825 | 1.19 | -0.985 | -0.599 | -0.754 | 1.37 | -0.812 | -0.494 | -0.763 (inactive) | 0.008 | 0.398 (inactive) | 1.96 (inactive) | 1 (inactive) | 0.424 (inactive) | -0.966 | -0.242 | -1.17 | -1.4 | -0.829
